Most compounds without a hit are left out; they make up all but 8% or so of the library.
HCV inh – qHTS Assay for Inhibitors of Hepatitis C Virus (HCV) | Huh7.5.1 HCVcc-Cre infection, luciferase reporter, 44 h | AID 651820, 2012 | Potency, µM (highest dose often 41.8 µM), actives largely listed as inhibitors | 3.4% of 340,000 active; active = well fitted inhibition curve with a large enough effect; inconclusive = small, poorly fitted or top-dose-only effect, or another doubt; inactive = no such curve, though single readings can be large or run the other way
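Compounds are dispensed onto cells plated 4 h earlier at 1,000 per well, with HCVcc-Cre virus (about 0.5 moi) added next. Following 44 h of culture, luminescent signal is measured for 15 sec after 15 min with substrate at room temperature.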
FMDV inh – High Throughput Screening for Foot and Mouth Disease Virus Antivirals; FMDV antiviral cell-based qHTS; Potency, µM (titrated, usually from 57.9 µM), usual class: inhibitors; 1.2% of 410,000 active; AID 1159524, 2015; calls by dose curve; tested in HEK293T cells; also: read-out not given here; nearly all actives have a fitted effect of over 45% in size
MARV entry inh – qHTS for inhibitors of binding or entry into cells for Marburg Virus. Marburg virus pseudotyped entry inhibition, cell reporter. Potency, µM (doses to about 37.8 µM), most hits filed as inhibitors. 1.8% of 300,000 active; calls by dose curve; tested in HEK293 cells
SARS PLpro yeast – qHTS of Yeast-based Assay for SARS-CoV PLP | S. cerevisiae expressing SARS-CoV PLpro, growth rescue | Potency, µM (titrated, usually from 32.9 µM), most hits filed as activators | 0.19% of 330,000 active | AID 485353, 2010; calls by dose curve; also: nearly all actives have a fitted effect of over 55% in size
HCMV inh – qHTS Assay for inhibitors of the human cytomegalovirus (HCMV); HFF cells, HCMV-luciferase reporter, 72 h; stronger effect = lower value; activity change, negative = inhibition, % at 57.5 µM; AID 1259415, 2018; 4.5% of 410,000 active; in the data active = activity change below about -60%; inconclusive = no clear call, values can overlap the other calls; inactive = above about -39%
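Compounds were evaluated in HFFs infected with an HCMV luciferase reporter virus (MOI 1 PFU/cell). Luciferase in lysates collected 72 h post infection served as the replication measure.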
Lassa entry inh – qHTS for Inhibitors of binding or entry into cells for Lassa Virus | Lassa virus pseudotype entry inhibition, cell reporter | Potency, µM (series often up to 37.9 µM), actives largely listed as inhibitors | 1.2% of 300,000 active; calls by dose curve; tested in HEK293 cells; also: nearly all actives have a fitted effect of over 50% in size
Of the large screens only hits and unclear results are named; the others gave an inactive call; ! = repeats disagree.

Cc1cc2cc(CN(Cc3ccco3)S(=O)(=O)c3c(C)ccc4nsnc34)c(=O)[nH]c2cc1C	HCV inh inconclusive, MARV entry inh inconclusive, Lassa entry inh 8.2µM
COc1ccc(C(=O)C=Cc2ccc3c(c2)OCO3)cc1OC	none (no result: HCV inh, MARV entry inh, SARS PLpro yeast, Lassa entry inh)
Cc1ccc(S(=O)(=O)N2CCCC2C(=O)Nc2ccc(Br)cc2)cc1 (stereo not drawn)	HCMV inh -61.2 (no result: HCV inh, SARS PLpro yeast)
COc1ccc(NC(=O)c2oc3ccc(S(=O)(=O)N(C)C4CCCCC4)cc3c2C)cc1	FMDV inh inconclusive, HCMV inh -72, Lassa entry inh inconclusive (no result: HCV inh, MARV entry inh, SARS PLpro yeast)
Cc1ccc(OCC(=O)NNC(=O)CCC(=O)NCc2ccccc2)cc1	MARV entry inh inconclusive
COCCn1c(=S)[nH]c2cc(C(=O)N3CCN(Cc4ccc5c(c4)OCO5)CC3)ccc2c1=O	HCV inh 14µM, FMDV inh 14µM, MARV entry inh 6.5µM, HCMV inh -99, Lassa entry inh inconclusive
CCOC(=O)N1CCN(C(=O)c2c(C)nn(-c3cccc(C)c3)c2-n2cccc2)CC1	none (no result: HCV inh, MARV entry inh, SARS PLpro yeast)
COCC(C)N=C1NN=C(c2cc(C)n(Cc3ccccc3Cl)c2C)CS1 (stereo not drawn)	HCV inh inconclusive, HCMV inh -79 (no result: MARV entry inh, Lassa entry inh)
COc1ccc(C2c3ccc(O)cc3Oc3ncn4nc(-c5cccnc5)nc4c32)cc1OC (stereo not drawn)	HCV inh 28µM, FMDV inh inconclusive, MARV entry inh inconclusive, Lassa entry inh inconclusive
CC(C)c1c(C(=O)Nc2ccccc2)c(-c2ccccc2)c(-c2ccc(F)cc2)n1CC[C@@H](O)C[C@@H](O)CC(=O)O	HCMV inh -67 (no result: HCV inh, MARV entry inh, SARS PLpro yeast, Lassa entry inh)
Nc1ccccc1C#CC(=O)c1ccccc1	HCV inh inconclusive, FMDV inh inconclusive, HCMV inh -100 (no result: MARV entry inh, Lassa entry inh)
O=C(Nc1nnc(-c2ccc(F)cc2)o1)c1ccc(S(=O)(=O)N2CCOCC2)cc1	MARV entry inh 7.94µM, Lassa entry inh inconclusive (no result: HCMV inh)
Cc1ccc(Cl)cc1N1CCN(C(=O)Cn2c(-c3cccs3)cc3cc(F)ccc32)CC1	none (no result: HCV inh, MARV entry inh, SARS PLpro yeast)
COc1ccccc1NC(=O)CSc1nnc2c3ccccc3n(C(C)C)c2n1	FMDV inh inconclusive, MARV entry inh inconclusive, HCMV inh -61, Lassa entry inh inconclusive (no result: HCV inh, SARS PLpro yeast)
COc1ccc(/C=C/C(=O)c2ccc(NC3=NCCCS3)cc2)cc1OC	HCV inh inconclusive, FMDV inh 16µM, MARV entry inh inconclusive
NC(=O)C(c1ccc(Cl)cc1)c1ccc(Sc2ccc(Cl)cc2)nn1 (stereo not drawn)	HCV inh inconclusive, FMDV inh inconclusive, MARV entry inh inconclusive, HCMV inh -89, Lassa entry inh inconclusive
O=C(NC(=S)Nc1ccc(N2CCCCC2)c(Cl)c1)c1ccc2c(c1)OCCO2	HCV inh 3.5µM, FMDV inh inconclusive, MARV entry inh 1.4µM, HCMV inh -63, Lassa entry inh inconclusive
COc1cc(Cn2c(=O)sc3ccccc32)ccc1OCCC(C)C	none (no result: HCV inh, SARS PLpro yeast)
O=C(c1ccc2c(c1)N(Cc1ccccc1F)C(=O)c1ccccc1S2(=O)=O)N1CCC(Cc2ccccc2)CC1	none (no result: HCV inh, SARS PLpro yeast)
CCCCN1CC(COCc2ccccc2)Oc2cccc(Oc3ccccc3)c2S1(=O)=O (stereo not drawn)	HCV inh 2.5µM, Lassa entry inh inconclusive (no result: MARV entry inh, SARS PLpro yeast)
CCC1CCCCN1CCCNC(=O)c1cc2c(Cl)nc3ccc(C)cc3c2s1 (stereo not drawn)	MARV entry inh inconclusive, HCMV inh -106, Lassa entry inh inconclusive (no result: HCV inh, SARS PLpro yeast)
O=c1c(O)c(-c2ccc(O)cc2)oc2cc(O)cc(O)c12	HCV inh 6.3µM (no result: MARV entry inh, SARS PLpro yeast, HCMV inh, Lassa entry inh)
CC(C)c1nn2c(=O)cc(COC(=O)c3ccc(NC(=O)COc4ccccc4)cc3)nc2s1	none (no result: HCV inh, MARV entry inh, SARS PLpro yeast)
Cc1ccc2c(=O)c(C(=O)c3ccccc3)cn(CC(=O)NCc3ccccc3)c2n1	none (no result: HCV inh, MARV entry inh, SARS PLpro yeast)
COc1ccc(NC(=O)Cn2c(=O)n(-c3ccc(Cl)cc3)c(=O)c3c(C)c(C(=O)N(C)C)sc32)cc1Cl	none (no result: HCV inh, MARV entry inh, SARS PLpro yeast)
Cc1cc(C)cc(OCc2cc(=O)n3cc(C)sc3n2)c1	none (no result: HCV inh, SARS PLpro yeast)
CCCOc1cccc(NC(=O)c2cc(C)oc2C)c1	HCV inh 10µM, MARV entry inh inconclusive, HCMV inh inconclusive
Cc1ccccc1C1c2[nH]c3ccccc3c2C[C@H]2C(=O)N(c3ccccc3C(=O)NCCCN3CCOCC3)C(=O)N12 (stereo partly drawn)	HCV inh 1.1µM, SARS PLpro yeast inconclusive (no result: MARV entry inh, Lassa entry inh)
Cc1cccc(-n2nc(C)c(C(=O)N3CCN(c4ccccc4)CC3)c2-n2cccc2)c1	FMDV inh inconclusive, HCMV inh active (no result: HCV inh, MARV entry inh, SARS PLpro yeast)

Screening data from PubChem.
